This is a sample that favours compounds with a hit; in the whole collection about 2.4% have one here.
WRN helicase inh: qHTS for Inhibitors of WRN Helicase. WRN helicase unwinding, fluorescent forked duplex, kinetic. Bifunctional 3'-5' exonuclease/ATP-dependent helicase WRN (Homo sapiens), Q14191. 0.46% of 360,000 active. Potency, µM (series often up to 114 µM), without a hit: at the top dose activity change, negative = inhibition, most hits filed as inhibitors. AID 651768, 2012; further: potency means the concentration at half of the fitted maximal effect; on the % scale 0 is the no-effect control and ±100 the full control effect; nearly all actives have a fitted effect of over 55% in size
Target sequence (Q14191 whole entry, looked up): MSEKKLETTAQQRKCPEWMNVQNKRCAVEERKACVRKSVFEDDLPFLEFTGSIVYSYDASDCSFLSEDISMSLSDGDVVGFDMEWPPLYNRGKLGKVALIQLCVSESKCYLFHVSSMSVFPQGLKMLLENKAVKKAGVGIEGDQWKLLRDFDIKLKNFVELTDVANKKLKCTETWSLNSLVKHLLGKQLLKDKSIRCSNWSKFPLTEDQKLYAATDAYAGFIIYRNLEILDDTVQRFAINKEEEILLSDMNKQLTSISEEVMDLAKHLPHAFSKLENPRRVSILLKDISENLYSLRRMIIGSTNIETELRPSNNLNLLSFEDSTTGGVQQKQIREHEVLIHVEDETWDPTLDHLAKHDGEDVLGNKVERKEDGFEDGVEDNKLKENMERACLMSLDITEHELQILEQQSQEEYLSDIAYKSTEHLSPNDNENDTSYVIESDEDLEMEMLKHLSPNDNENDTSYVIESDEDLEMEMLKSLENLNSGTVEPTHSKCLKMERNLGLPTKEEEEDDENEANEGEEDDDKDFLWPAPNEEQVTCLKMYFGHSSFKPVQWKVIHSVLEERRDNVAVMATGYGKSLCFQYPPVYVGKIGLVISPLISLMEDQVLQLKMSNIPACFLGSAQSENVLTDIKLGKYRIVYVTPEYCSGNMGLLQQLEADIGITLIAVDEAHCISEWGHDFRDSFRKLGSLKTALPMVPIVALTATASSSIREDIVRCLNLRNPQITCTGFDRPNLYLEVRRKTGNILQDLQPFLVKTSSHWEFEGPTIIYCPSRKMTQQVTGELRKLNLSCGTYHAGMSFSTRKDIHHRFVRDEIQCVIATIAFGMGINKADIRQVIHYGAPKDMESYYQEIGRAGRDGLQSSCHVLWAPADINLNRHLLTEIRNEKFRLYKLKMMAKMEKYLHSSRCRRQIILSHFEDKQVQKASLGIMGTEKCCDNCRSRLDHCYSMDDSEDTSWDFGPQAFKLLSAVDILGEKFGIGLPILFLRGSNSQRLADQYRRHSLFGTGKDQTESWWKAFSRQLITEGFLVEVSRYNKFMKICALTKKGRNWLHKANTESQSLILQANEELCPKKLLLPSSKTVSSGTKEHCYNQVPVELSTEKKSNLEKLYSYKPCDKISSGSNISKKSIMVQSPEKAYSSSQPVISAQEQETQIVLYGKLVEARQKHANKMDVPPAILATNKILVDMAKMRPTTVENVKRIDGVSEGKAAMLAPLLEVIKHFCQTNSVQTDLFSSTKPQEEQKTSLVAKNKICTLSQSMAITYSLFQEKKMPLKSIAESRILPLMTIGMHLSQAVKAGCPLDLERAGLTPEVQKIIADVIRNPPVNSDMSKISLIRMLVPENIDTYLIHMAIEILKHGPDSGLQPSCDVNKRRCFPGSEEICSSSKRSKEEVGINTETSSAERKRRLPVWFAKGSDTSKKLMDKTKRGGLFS
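Screening of the MLSMR collection measured strand separation of a quenched forked DNA duplex (100 nM) by 20 nM WRN with 2 mM ATP, all final. Compounds were preincubated with enzyme 15 min at room temperature.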
FEN1 inh: qHTS Assay for the Inhibitors of Human Flap endonuclease 1 (FEN1). P39748. Recombinant FEN1 flap cleavage, fluorescence, 15 min. Potency, µM (top dose mostly 114 µM), for the others: top-dose activity change, negative = inhibition, hits mostly inhibitors. 0.35% of 390,000 active; further: potency means the concentration at half of the fitted maximal effect; on the % scale 0 is the no-effect control and ±100 the full control effect; nearly all actives have a fitted effect of over 65% in size
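FEN1 at 10 nM, compound pretreatment for 15 min (room temperature), 50 nM final substrate to initiate; endpoint reads at 0 and 15 min; DMSO-only plates used as vehicle background.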
Pol kappa inh-1: qHTS for Inhibitors of Polymerase Kappa; 0.53% of 400,000 active; purified Pol kappa, fluorescent DNA synthesis assay, 10 min; DNA polymerase kappa (Homo sapiens), Q9UBT6; Potency, µM (top dose mostly 107 µM), inactives show top-dose activity, negative = inhibition, actives largely listed as inhibitors; further: potency means the concentration at half of the fitted maximal effect; on the % scale 0 is the no-effect control and ±100 the full control effect
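Kinetic fluorescence screen: compound preincubated 15 min RT with 10 nM enzyme; 50 nM substrate (final) initiates; reads at 0/10 min.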
POLI inh: qHTS for Inhibitors of Polymerase Iota. DNA polymerase iota (Homo sapiens), Q9UNA4. Pol iota fluorescent replication assay, 10 min. Potency, µM (doses to about 115 µM), without a hit: top-dose activity, negative = inhibition, actives largely listed as inhibitors. 1% of 390,000 active; further: potency means the concentration at half of the fitted maximal effect
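Pol iota at 10 nM preincubated 15 min with compounds at room temperature; reaction started with fluorescent substrate, 50 nM final. Fluorescence read kinetically at 0 and 10 min; buffer-only wells as negative control.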
POLB inh: qHTS Assay for Inhibitors of DNA Polymerase Beta; P06746; Pol beta primer extension/strand displacement, fluorescence kinetic; Potency, µM (top dose mostly 114 µM), for the others: at the top dose activity change, negative = inhibition, usual class: inhibitors; 1.3% of 340,000 active; further: potency means the concentration at half of the fitted maximal effect; on the % scale 0 is the no-effect control and ±100 the full control effect
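10 nM enzyme + cpd, 15 min RT; start with substrate 50 nM final; read 0 min and after 10 min RT. Corrected, normalized data; 4-parameter Hill curve fit.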
Pol eta inh-1: qHTS for Inhibitors of Polymerase Eta | DNA polymerase eta (Homo sapiens), Q9Y253 | recombinant Pol eta, fluorescent DNA replication assay | Potency, µM (top dose mostly 114 µM), without a hit: at the top dose activity change, negative = inhibition, most hits filed as inhibitors | 1.2% of 390,000 active | AID 588591, 2011; further: potency means the concentration at half of the fitted maximal effect; on the % scale 0 is the no-effect control and ±100 the full control effect
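Pol eta (10 nM) was preincubated with compounds for 15 min at room temperature, after which fluorescent replication substrate (50 nM final) was added to start the reaction. Fluorescence was read kinetically at 0 and 10 min.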
GALK confirm: Confirmation Assay for Inhibitors of Human Galactokinase (GALK); 70% of 150 active; purified GALK, Kinase-Glo ATP depletion luminescence; AID 2015, 2009; Potency, µM (top dose mostly 115 µM), for inactives: at the highest dose activity, negative = inhibition, most hits filed as inhibitors; shares compounds with Pol eta inh-1
GALK redox cs: Confirmatory Assay for Inhibitors of Human Galactokinase (GALK): Phenol-HRP redox assay counterscreen; shares compounds with Pol eta inh-1; Phenol red-HRP H2O2 redox cycling, absorbance 600 nm; Potency, µM (top dose mostly 115 µM), inactives show top-dose activity change, negative = H2O2 signal, most hits filed as inhibitors; 40% of 150 active
HEK293 tox: Secondary Assay for Inhibitors of Human Galactokinase (GALK): HEK-293 Cell Viability Assay. shares compounds with Pol eta inh-1. HEK-293 viability, ATP luminescence (CellTiter-Glo), 24/48 h. Potency, µM (doses to about 46.1 µM), for the others: at the highest dose activity change, negative = cytotoxicity, hits mostly inhibitors. 10% of 170 active. AID 2547, 2010; further: potency means the concentration at half of the fitted maximal effect; on the % scale 0 is the no-effect control and ±100 the full control effect
Pol kappa inh-2: qHTS for Inhibitors of Polymerase Kappa: Confirmatory Assay for Cherry-picked Compounds. AID 720501, 2013. shares compounds with Pol eta inh-1. Potency, µM, actives largely listed as inhibitors. purified Pol-kappa, fluorescent strand-displacement substrate. 76% of 920 active; further: potency means the concentration at half of the fitted maximal effect
Pol eta inh-2: qHTS for Inhibitors of Polymerase Eta: Confirmatory Assay for Cherry-picked Compounds; shares compounds with Pol eta inh-1; Potency, µM, actives largely listed as inhibitors; 64% of 2,600 active; Pol eta primer extension, TAMRA/BHQ fluorescence, 10 min; further: potency means the concentration at half of the fitted maximal effect
Active calls of the source: *; ? = inconclusive; . = not tested or not shown; [ ] = remark or other dose. The call rests on the fitted dose curve; in most records, active means well fitted curve in the direction sought with a large enough effect; inconclusive means small, poorly fitted or top-dose-only effect, or another doubt; inactive means no such curve, though single readings can be large; an effect the other way counts as inactive or inconclusive.

SMILES	WRN helicase inh	FEN1 inh	Pol kappa inh-1	POLI inh	POLB inh	Pol eta inh-1	others
Cn1cc(S(=O)(=O)N2CCCCC2)cc1C(=O)Nc1cccc(C#N)c1	.	-7%	9%[60.1 µM]	4%	2%	-9%
O=C(Nc1ccc(Br)cn1)c1cnn2c1NC(=C1CC1)C=C2C(F)F	.	19%	1%	27%	.	.
OCc1cn(-c2ccccc2)nn1	4%	5%	-9%	11%	12%	-2%
Cc1[nH]c2ccccc2c1C(c1c[nH]c2ccccc12)c1c(C)[nH]c2ccccc12	.	1%	3%	29%	.	.
COc1cccc(-c2nc3c(c(C)nn3-c3ccccc3)c3cc(OC)c(OC)cc23)c1	.	-14%	-8%	-18%	34%	-11%
COc1ccc(CC(=O)N/N=C/c2ccc(-c3cccc(C(=O)O)c3)o2)cc1OC	-10%	-22%	79µM*	?	13µM*	10µM*	Pol kappa inh-2=12*;Pol eta inh-2=19*
COc1cc2nc(N3CCCN(C)CC3)nc(NC3CCN(C)C3)c2cc1OC (stereo not drawn)	.	?	-31%	-9%	.	.
O=C(COC(=O)CNC(=O)c1ccc([N+](=O)[O-])o1)Nc1ncc(Cl)cc1Cl	-7%[11.6 µM]	-3%	-21%	?	.	?	Pol eta inh-2=?
CSc1nnc(-c2ccco2)c(-c2ccco2)n1	?	-20%	?	?	8.9µM*	11µM*	Pol eta inh-2=?
O=C(O)CCCCCn1c(SCC(=O)c2ccc(O)c(O)c2)nc2ccsc2c1=O	?	-19%	?	?	40µM*	2.8µM*	Pol kappa inh-2=7.5*;Pol eta inh-2=17*
O=[n+]1c2c(n([O-])c3cc(F)c(N4CCCC4)cc31)CCC2	?	-19%	?	?	.	?	Pol eta inh-2=?
O=C(N/N=C/c1ccc(-c2cccc([N+](=O)[O-])c2)o1)c1cccs1	11%[57.1 µM]	5%	0%	119%	19%	-19%
CS(=O)(=O)c1ccc(C(=O)OCC(=O)Nc2cc(C(F)(F)F)ccc2Cl)cc1[N+](=O)[O-]	.	-7%	-25%	-13%	.	.

Compound activity: PubChem BioAssay, National Center for Advancing Translational Sciences (NCATS)
